The whole screen tested about 60,000 compounds, of which about 210 (0.35%) were called active.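 How the source made its calls: active means inhibition above the screen-wide mean inhibition plus 3 SD (cut at about 18% in these data); inactive means the rest.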 Many of the other results were omitted from the sample, so actives are more common in it than they were.
The compounds below were run against Rho-associated protein kinase 2 (Homo sapiens) (UniProt O75116) (assay: ROCK2 enzymatic activity blockers – biochemical, high-throughput, luminescence, primary screen (AID 604;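 further: plate controls were DMSO wells for no effect and Y-27632 control wells after no-enzyme background subtraction for full effect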)). Conditions: purified ROCK2, Kinase-Glo ATP depletion luminescence; at 6 µM; stronger effect = higher value.
Sequence of Rho-associated protein kinase 2 (Homo sapiens) (O75116 whole entry, looked up): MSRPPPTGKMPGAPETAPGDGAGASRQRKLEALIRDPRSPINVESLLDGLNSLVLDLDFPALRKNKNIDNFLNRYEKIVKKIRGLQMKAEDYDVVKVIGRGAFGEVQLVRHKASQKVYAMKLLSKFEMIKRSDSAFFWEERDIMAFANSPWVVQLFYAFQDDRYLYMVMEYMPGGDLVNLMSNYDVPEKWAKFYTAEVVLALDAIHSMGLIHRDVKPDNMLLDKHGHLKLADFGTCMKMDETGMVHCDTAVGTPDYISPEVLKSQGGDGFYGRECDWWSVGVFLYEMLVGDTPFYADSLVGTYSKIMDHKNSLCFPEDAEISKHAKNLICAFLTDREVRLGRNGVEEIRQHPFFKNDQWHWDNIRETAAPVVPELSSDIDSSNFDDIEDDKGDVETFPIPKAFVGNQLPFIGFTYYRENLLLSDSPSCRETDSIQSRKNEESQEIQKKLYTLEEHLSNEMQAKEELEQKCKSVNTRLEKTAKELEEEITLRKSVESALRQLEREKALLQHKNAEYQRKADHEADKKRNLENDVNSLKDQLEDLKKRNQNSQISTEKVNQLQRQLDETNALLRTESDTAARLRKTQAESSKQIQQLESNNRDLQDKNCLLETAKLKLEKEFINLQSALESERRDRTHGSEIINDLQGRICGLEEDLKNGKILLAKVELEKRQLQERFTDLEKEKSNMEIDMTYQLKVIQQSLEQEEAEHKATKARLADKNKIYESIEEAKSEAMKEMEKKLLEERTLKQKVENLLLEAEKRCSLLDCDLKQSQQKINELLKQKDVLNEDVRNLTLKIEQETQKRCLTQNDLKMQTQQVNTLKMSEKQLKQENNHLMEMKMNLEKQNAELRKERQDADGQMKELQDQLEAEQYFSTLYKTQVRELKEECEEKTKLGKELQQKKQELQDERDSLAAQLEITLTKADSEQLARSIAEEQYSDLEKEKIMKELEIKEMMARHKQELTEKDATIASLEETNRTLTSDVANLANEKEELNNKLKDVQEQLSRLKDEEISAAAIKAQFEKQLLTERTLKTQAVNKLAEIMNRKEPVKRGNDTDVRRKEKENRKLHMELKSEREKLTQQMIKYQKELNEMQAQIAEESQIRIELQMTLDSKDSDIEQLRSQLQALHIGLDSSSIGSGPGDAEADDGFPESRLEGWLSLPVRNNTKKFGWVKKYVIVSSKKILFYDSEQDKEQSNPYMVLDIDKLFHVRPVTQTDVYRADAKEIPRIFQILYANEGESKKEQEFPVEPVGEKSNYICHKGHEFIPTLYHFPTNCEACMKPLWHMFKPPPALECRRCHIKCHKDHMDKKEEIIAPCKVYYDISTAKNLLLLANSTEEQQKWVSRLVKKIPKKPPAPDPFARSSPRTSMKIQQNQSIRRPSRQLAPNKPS

inhibition, active:
CCCCC(=O)Nc1ccc2c(c1)C(=O)NC2=O 23.1%
CCCCCC(=O)Nc1ccc2oc(-c3ccncc3)nc2c1 22.3%

inhibition, inactive:
Cc1ccc(C2c3c(oc4ccc(C)cc4c3=O)C(=O)N2CCCN2CCOCC2)cc1 (stereo not given) -2.1%
COc1ccc(C(=O)Nc2c(N)nc(SCC(=O)N3CCC(C)CC3)[nH]c2=O)cc1OC 1.5%
Cc1ccc2[nH]c(=O)c(COC(=O)c3ccccn3)cc2c1 6.5%
c1ccc2c(NCC3CCCO3)nc(-c3ccncc3)nc2c1 (stereo not given) 5.5%
Cc1c(C(=O)N2CC(C)OC(C)C2)sc2nc(-c3ccccc3)cn12 (stereo not given) 8.6%
O=C(NCc1ccco1)c1cnn2c(C(F)(F)F)cc(-c3ccco3)nc12 12.9%
CCSc1ncnc2c(C#N)c3n(c12)CCCCC3 3%
CCCCC(=O)Nc1ccc2c(c1)OCCO2 -1.9%
CCN1CCN(Cc2nc3c(c(=O)n(C)c(=O)n3C)n2CC(=O)c2ccccc2)CC1 -1.1%
O=C(C(NS(=O)(=O)c1cccc2nsnc12)c1ccccc1)N1CCN(c2ccccn2)CC1 (stereo not given) 6.9%
CCn1nc(NC(=O)c2ccco2)c2cc3ccc(C)cc3nc21 -4.9%
O=C(CC1Oc2ccccc2NC1=O)NCCCN1CCN(Cc2ccccc2)CC1 (stereo not given) 0.1%
CCCC(=O)Nc1ccc(Cl)c(NC(=O)c2ccc(Br)o2)c1 -0.6%
CC1CCCN(c2ccc(C(=O)NCCc3ccccc3)cn2)C1 (stereo not given) 7.3%
CCOCCCNC(=O)c1c[nH]c2cc(C)ccc2c1=O -0.3%
CC(=O)Nc1nonc1-c1nc2ccccc2n1Cc1ccccn1 2.3%
COc1ccc(-n2c(SCC(=O)Nc3ccc4c(c3)OCO4)nnc2C(C)N2CCCCC2)cc1 (stereo not given) 1%
CC1CCC(NS(=O)(=O)c2ccc3c(c2)n(C)c(=O)c(=O)n3C)CC1 (stereo not given) 3.2%
O=C(O)CCSc1nnc(-c2ccccc2)n1-c1ccccc1 2.5%
Cc1cccc(Cn2c(N3CCN(c4ccccc4)CC3)nc3c2c(=O)n(C)c(=O)n3C)c1 5.3%
O=C(NCc1cccnc1)c1ccc(CS(=O)(=O)c2ccc(Br)cc2)o1 1.6%
CCN(CC(=O)NCc1cccs1)c1nnnn1-c1ccccc1 -4.6%
COc1ccc(OC)c(NC(=O)CN2CCN(C(=O)c3ccco3)CC2)c1 0.1%
CCOC(=O)CSc1nnc(-c2cccc(Br)c2)o1 2.1%
CCNS(=O)(=O)c1ccc(NC(=O)Nc2cccc(OC)c2)cc1 2.5%
CCC(Sc1nncn1C)C(=O)Nc1nnc(-c2ccc(Cl)cc2)s1 (stereo not given) 3.6%
COc1cc(NS(=O)(=O)c2ccccc2)ccc1-n1nc(C)cc1C 10.8%
Cc1nn(-c2ccccc2)c(C)c1C(=O)OCC(=O)NC(=O)NC1CCCCC1 1.4%
O=CN1CCN(C2CC(=O)N(c3ccc4c(c3)OCO4)C2=O)CC1 (stereo not given) 7%
Cc1nnc(NC2=NCCCCC2)o1 -0.7%
Cc1cn(C2C=CC(CO)O2)c(=O)[nH]c1=O (stereo not given) 6.1%
COCCN1C(=O)c2oc3c(C)cc(C)cc3c(=O)c2C1c1cccc(O)c1 (stereo not given) -3%
CCCn1cc(SCC(N)=O)c2ccccc21 4.9%
CCOC(=O)c1csc(NC(=O)c2ccc(S(=O)(=O)N3CCCC3)cc2)n1 -1.1%
COc1ccccc1CNC(=O)Cn1cc2c(n1)CCCC2 2.7%
Cc1noc(C)c1S(=O)(=O)N1CCCC(C(=O)Nc2nccs2)C1 (stereo not given) 3.5%
O=C1c2oc3ccccc3c(=O)c2C(c2cccc(O)c2)N1c1ccccn1 (stereo not given) 1%
Cc1cc(=O)[nH]c(SCC(=O)N2c3ccccc3CC2C)n1 (stereo not given) -3.6%
CCCCCCn1c(SCC(=O)c2ccccc2)nc2c1c(=O)[nH]c(=O)n2C 6.3%
CCSc1nc(=S)n(CC)c(C)c1C(C)=O 0.9%
CN1CCN(CC(O)COCc2ccc3c(c2)OCO3)CC1 (stereo not given) 5.7%
COc1ccc2[nH]c3ccc(OC)cc3c2c1 5.6%
Cc1nc(-c2ccc(NC(=O)c3cccs3)cc2)cs1 -25%
CCC(C)(NC(=O)c1ccccn1)C(=O)NC1CCCCC1 (stereo not given) -0.8%
COC(=O)c1[nH]c2ccccc2c1NS(=O)(=O)c1ccc(OC)cc1OC 5.9%
O=[n+]1c2c(n([O-])c3cc(Br)ccc31)CCC2 -5%
O=C(c1cc(-c2ccccc2O)on1)N1CCCC1 -1.5%
O=C(OCC(=O)N1CCCC1)c1ccco1 3.5%
Cc1ccccc1CSCC(=O)NC(=O)NC(C)(C)C 4.6%
COc1cc2c(cc1NC(=O)CN1CCN(S(=O)(=O)c3ccc(F)cc3)CC1)oc1ccccc12 3.5%
Cc1cc(Nc2ccccc2)n(CCC#N)n1 4.6%
Cc1cc(C(=O)CC#N)c(C)n1CC(F)(F)F 3.3%
CC(=O)N1CSCC1C(=O)O (stereo not given) 2.3%
CCCCC(=O)N1CC2(C)CN(C(=O)CCCC)CC(C)(C1)C2=O 3.9%
COc1cccc(N2CCN(C(=O)C3CCCN(S(=O)(=O)c4cnc[nH]4)C3)CC2)c1 (stereo not given) 3.3%
CS(=O)(=O)N(Cc1nc2sc3c(c2c(=O)[nH]1)CCCC3)C1CCCCC1 -12.6%
C#CCN1CC(C)/C(=N/O)CC1C (stereo not given) 3.7%
CC1(C)CC(=O)C=C(NC2CC(C)(C)NC(C)(C)C2)C1 5.7%
O=C(/C(=N\O)n1cncn1)c1ccc(Br)cc1Br -2.8%
CCCC(=O)N1CCc2[nH]c3ccccc3c2C1 14.9%
O=C(CSc1nnc(-c2ccco2)n1Cc1ccccc1)NC(=O)NCc1ccco1 5.5%
O=C(CSc1nnc2scc(-c3ccc(F)cc3)n12)NCc1ccco1 2.1%
O=C1CC(c2ccccc2)CC(O)=C1C=NCCN1CCOCC1 (stereo not given) 3.3%
CCc1nnc(NC(=O)CCC(=O)O)s1 -4.5%
COc1ccc(-c2[nH]nc3c2C(c2ccncc2)C(C#N)=C(N)O3)cc1 (stereo not given) -0.8%
Nn1c(SCC(=O)NC(=O)NC2CCCC2)nnc1-c1ccccc1F 12.5%
CC(=O)c1ccc(NC(=O)N[C@@H](Cc2ccccc2)C(=O)O)cc1 -0.8%
N#CCCn1cnc2ccccc21 0.3%
Cc1cccc(NC(=O)CSc2nnc(CCCCCNC(=O)OC(C)(C)C)o2)c1C 3.8%
CCOC(=O)C1CCN(C(=O)C2CCN(S(=O)(=O)CC)CC2)CC1 -1.2%
Cn1c(=O)c2c(n(Cc3ccccc3)c1=O)NC(=O)C2CC(=O)N1CCc2ccccc2C1 (stereo not given) 6.4%
COc1ccc(CNC(=O)c2cc3c(=O)n4ccccc4nc3n(CC3CCCO3)c2=N)cc1 (stereo not given) 5.4%
CCCCN(C)C(=O)c1ccc2c(c1)N(CC)C(=O)c1ccccc1S2(=O)=O -4.8%
Cc1ccc(N(CC(O)CN2CCCC2)S(=O)(=O)c2ccccc2)cc1 (stereo not given) 1.4%
O=C(CSc1ncccn1)NCCc1ccccc1 6.2%
CCCOC(=O)c1cc2ccccc2oc1=O 0.3%
CCOc1ccc2[nH]c(=O)c(CN(CCCO)C(C)=O)cc2c1 -4.4%
Cc1noc(C)c1COC(=O)Cn1c(C)nc2ccccc21 5.1%
COc1ccc(N2CC(C)Cn3c2nc2c3c(=O)n(Cc3ccccc3F)c(=O)n2C)c(OC)c1 (stereo not given) -0.2%
COc1ccc(N2C(=O)CC(N3CCC(C(N)=O)CC3)C2=O)cc1 (stereo not given) -1.8%
CCOc1cc(S(=O)(=O)NCc2ccc3c(c2)OCO3)ccc1F 0.8%
COc1cccc(N(CC(=O)NC2CCCC2)C(=O)Cn2nnc(-c3ccc(C)cc3)n2)c1 -2%
O=C(Nc1nc(-c2ccc3c(c2)OCO3)cs1)c1ccncc1 -1.2%
CCOC(=O)C1(c2ccccc2)NC(c2ccc(N(C)C)cc2)C2C(=O)N(C)C(=O)C21 (stereo not given) 5.3%
C=CCn1c(=S)[nH]c2nc3c(cc2c1=O)COC(C)(C)C3 8%
CCN(CC)C(=O)CSc1nnc(-c2ccc(S(=O)(=O)NCc3ccccc3Cl)cc2)o1 1.9%
Fc1ccc(Cn2nnnc2C(c2cccs2)N2CCCCCC2)cc1 (stereo not given) 4.1%
O=C(c1ccco1)N1CCN(C(=O)C2c3ccccc3Oc3ccccc32)CC1 -3.5%
O=C(CSc1nnc(-c2cccnc2)n1Cc1ccco1)c1ccc(Cl)cc1 2.8%
O=C(c1ccc(S(=O)(=O)N2CCOCC2)cc1)N1CCN(c2ccccc2)CC1 2.3%
CCCCCCn1c(CN2CCCCC2)nc2c1c(=O)n(C)c(=O)n2C -1.3%
O=C(c1ccco1)N1CCN(C(=O)c2ccc(COc3ccc(F)cc3)o2)CC1 -1.9%
CCn1c(CSc2ncccn2)nnc1SCC(=O)N1c2ccccc2CC1C (stereo not given) 1.2%
CN(C)/C=C1\C=C(c2ccccc2)OC1=O 0.1%
CC(C)OCCCNc1nc2c(c(=O)n(Cc3ccccc3F)c(=O)n2C)n1C -0.3%
CCOc1ccccc1N(CC(=O)NC1CCCCC1)C(=O)CCCC(=O)Nc1ccccn1 4.8%
CCOC(=O)CC1=CC(=O)Nc2ccccc2N1 7.2%
CN(C)Cc1c(O)ccc2occ(C(O)c3ccccc3)c12 (stereo not given) 2%
CC1(C)C2CCC1(C)C(OC(=O)CCn1ccnc1)C2 (stereo not given) 6.6%
CCOC(=O)N1CCN(Cc2nc3c(c(=O)n(C)c(=O)n3C)n2Cc2ccccc2)CC1 2.4%
COc1ccccc1NC1=NC2(CCCC2)N=C(N)N1 -2%
O=C(CN(Cc1ccccc1)C(=O)c1ccc2c(c1)OCCO2)NCc1ccc2c(c1)OCO2 5.9%
Cc1nn(Cc2ccc(Cl)c(Cl)c2)c(C)c1NC(=O)c1cc(C2CC2)on1 -8.2%

Reference: PubChem BioAssay AID604 (The Scripps Research Institute Molecular Screening Center, 2007)
